Values without a mark were called inactive.
test system: Pseudomonas aeruginosa PA14 wild type; experiment: respiration area under curve with compound as sole nitrogen source, 24 h (OmniLog AUC (arbitrary units)); higher = more respiration / better utilisation as nitrogen source, active = 2000 or more
Description: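 Biolog Phenotype MicroArray plates PM6-PM8: each di/tripeptide is the sole nitrogen source (IF-0 medium with succinate/ferric citrate and dye mix A). Tetrazolium reduction was read in the OmniLog every 15 min for 24 h at 37°C and summarised as area under the respiration curve (arbitrary units). The paper counts values below 2000 as no respiration and above 8000 as solid respiration. Replicate datasets are averaged.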

Row | Structure (SMILES) | respiration area under curve
1 | CC[C@H](C)[C@H](N)C(=O)NCC(=O)O (plate: PM6) | 4940 (active)
2 | CC(C)C[C@@H](N)C(=O)N[C@H](CC(C)C)C(=O)O (plate: PM8) | 0
3 | NCC(=O)N[C@@H](CCCN=C(N)N)C(=O)O (plate: PM6) | 8640 (active)
4 | CSCC[C@H](NC(=O)[C@@H](N)CCCN=C(N)N)C(=O)O (plate: PM6) | 10500 (active)
5 | CC(C)[C@H](NC(=O)CN)C(=O)O (plate: PM6) | 4270 (active)
6 | CSCC[C@H](N)C(=O)N[C@@H](CCC(=O)O)C(=O)O (plate: PM7) | 1960
7 | C[C@@H](O)[C@H](N)C(=O)NCC(=O)O (plate: PM7) | 8140 (active)
8 | C[C@H](N)C(=O)N[C@@H](CC(N)=O)C(=O)O (plate: PM6) | 8960 (active)
9 | CC(C)[C@H](N)C(=O)N[C@H](C(=O)O)C(C)C (plate: PM7) | 9240 (active)
10 | CSCC[C@H](N)C(=O)N[C@@H](CC(C)C)C(=O)O (plate: PM7) | 2580 (active)
11 | CC(C)[C@H](NC(=O)[C@@H](N)CCC(=O)O)C(=O)O (plate: PM6) | 5390 (active)
12 | N[C@@H](Cc1ccccc1)C(=O)N[C@@H](Cc1c[nH]c2ccccc12)C(=O)O (plate: PM7) | 524
13 | NC(=O)CC[C@H](NC(=O)[C@@H](N)Cc1ccc(O)cc1)C(=O)O (plate: PM7) | 13000 (active)
14 | NC(=O)C[C@H](N)C(=O)N[C@@H](CCC(=O)O)C(=O)O (plate: PM6) | 5930 (active)

From the supplement of paper PMC4206461
